# Screening results as filed in PubChem.
# Most compounds without a hit are left out; they make up all but 7.5% or so of the library.
# Luc counter: counter-screen: inhibitors of Kinase-Glo firefly luciferase; Potency, µM (highest dose often 38.3 µM), usual class: inhibitors; AID 1379; Kinase-Glo luciferase, ATP luminescence, 8 min; actives 0.28% (n = 200,000); further: nearly all actives have a fitted effect of over 60% in size
#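 Substrate mix (final 50 mM imidazole pH 7.2, 50 mM KCl, 7 mM MgCl2, 10 uM ATP, 0.01% Tween 20, 0.05% BSA) plus pin-tool compound, then Kinase-Glo detection mix; 8 min ambient, luminescence read.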
# FLuc modulator: firefly luciferase modulation, counter-screen for miR-21 project; P08659; purified FLuc, Km substrates, luminescence inhibition; Potency, µM (top dose mostly 57.5 µM), usual class: inhibitors; actives 6.9% (n = 360,000); AID 588342; further: nearly all actives have a fitted effect of over 55% in size
# Target sequence (P08659 whole entry, looked up): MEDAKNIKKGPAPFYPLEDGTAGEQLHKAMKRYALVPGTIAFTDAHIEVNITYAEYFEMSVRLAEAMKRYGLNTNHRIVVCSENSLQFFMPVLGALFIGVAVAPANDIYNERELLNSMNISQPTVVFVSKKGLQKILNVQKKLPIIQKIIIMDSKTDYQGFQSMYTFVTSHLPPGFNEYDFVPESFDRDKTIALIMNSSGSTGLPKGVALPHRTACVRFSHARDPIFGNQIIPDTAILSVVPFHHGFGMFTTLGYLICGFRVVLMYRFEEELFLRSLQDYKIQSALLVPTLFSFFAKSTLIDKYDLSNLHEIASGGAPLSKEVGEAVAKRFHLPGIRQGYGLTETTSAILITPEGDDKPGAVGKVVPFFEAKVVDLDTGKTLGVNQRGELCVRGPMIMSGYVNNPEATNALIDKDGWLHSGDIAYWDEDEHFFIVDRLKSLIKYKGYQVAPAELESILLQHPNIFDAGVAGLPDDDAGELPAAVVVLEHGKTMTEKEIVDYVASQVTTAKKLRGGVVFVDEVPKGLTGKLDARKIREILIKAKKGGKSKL
#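 Purified P. pyralis luciferase, 10 nM final, with Km-level 10 uM D-luciferin and 10 uM ATP in 50 mM Tris acetate pH 7.5, 10 mM Mg acetate, 0.01% Tween-20, 0.05% BSA; 6-point qHTS titration about 60 µM downward; luminescence read.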
# NPC1 promoter act: activates the NPC1 promoter | Huh7 NPC1 promoter luciferase reporter, 24 h | AID 485313 | Potency, µM (top dose mostly 9.22 µM), hits mostly activators | actives 2.4% (n = 320,000); further: nearly all actives have a fitted effect of over 60% in size
#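 Huh7 cells stably carrying NPC1 promoter–luciferase, plated in Opti-MEM with 10% FBS for 2 h, were exposed to compound in DMSO for 24 h at 37 °C; luciferase reagent was added for 10 min and luminescence read.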
# SMN2 splice up: SMN2 splice variant enhancement. AID 1458. actives 2.8% (n = 210,000). Potency, µM (doses to about 46.1 µM), most hits filed as activators. HEK293 SMN2-luciferase splicing reporter, luminescence, 30-36 h; further: nearly all actives have a fitted effect of over 55% in size
#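 HEK293 cells carry an SMN2 minigene-luciferase reporter in which exon 7 inclusion puts luciferase in frame. Cells were seeded at 2000 cells/well, attached for 10-12 hours, then exposed to compounds for 30-36 hours at 37C before ONE-Glo luminescence.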
# ELG1 genotoxic: inducers of genotoxicity in HEK293T ELG1-luciferase cells | HEK293T ELG1-luciferase reporter, luminescence, 16 h | Potency, µM (doses to about 46 µM), most hits filed as activators | actives 1.3% (n = 330,000) | AID 504466; further: nearly all actives have a fitted effect of over 60% in size
#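 Screening used a luciferase reporter fused to human ELG1 in HEK293T cells. Luminescence was read on a CCD plate imager after 16 hr exposure and 30 min ONE-Glo incubation.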
# Rab9 prom act: activates the Rab9 promoter; actives 2.8% (n = 320,000); AID 485297; Potency, µM (series often up to 9.22 µM), most hits filed as activators; Huh7 Rab9 promoter-luciferase reporter, luminescence, 24 h; further: nearly all actives have a fitted effect of over 60% in size
#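 Huh7 reporter line, Rab9 promoter upstream of luciferase. Compound exposure 24 h at 37 °C in reduced-serum medium with 10% FBS. Read-out: luminescence.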
# A number is an active result; 0 = inactive; ? = inconclusive; - = no result shown; ! = a repeat was not active; [ ] = remark or other dose. The call rests on the fitted dose curve; in most records, active means well fitted curve in the direction sought with a large enough effect; inconclusive means small, poorly fitted or top-dose-only effect, or another doubt; inactive means no such curve, though single readings can be large; an effect the other way counts as inactive or inconclusive.
SMILES,Luc counter,FLuc modulator,NPC1 promoter act,SMN2 splice up,ELG1 genotoxic,Rab9 prom act
COc1ccc(/C=N/NC(=O)c2cc(C34CC5CC(CC(C5)C3)C4)[nH]n2)cc1OC,0,?,0,0,0,0
Cc1ccc(C(=O)O)cc1S(=O)(=O)N1CCC(C(=O)O)CC1,0,0,0,11.2µM,0,0
Cc1cc(C)nc(NS(=O)(=O)c2ccc(NC(=O)CSc3nc(-c4ccccc4)c(C#N)c(=O)[nH]3)cc2)n1,0,11µM,0,0,0,0
CCN(CC)CCCCC1CCN(CC(=O)N2c3ccccc3C(=O)Nc3cccnc32)CC1,0,-,-,0,-,-
O=C1Cc2cc([N+](=O)[O-])ccc2N1c1c(Cl)cccc1Cl,-,0,0,-,0,0
Cc1ccc(Cl)cc1N(Cc1ccc(C(=O)NCc2cccnc2)cc1)S(=O)(=O)c1ccccc1,0,0,0,0,0,0
COc1cc(NC(=O)c2ccc(C)cc2)c(OC)cc1NC(=O)CN1CCOCC1,0,19µM,0,0,0,0
CCOC(=O)c1sc(Nc2ccc(C)cc2C)nc1C,0,?,0,0,0,0
Cc1cc2nc3s/c(=C/c4ccc(-c5ccccc5C(=O)O)o4)c(=O)n3c2cc1C,-,4.8µM,0,-,0,0
COc1ccc(Cl)cc1NS(=O)(=O)c1ccc2c(c1)NC(=O)CC(=O)N2,-,0,-,0,-,-
COc1ccccc1CNC(=O)CSc1ccccc1,0,?,?,?,?,3.2µM
Cc1ccc(NC(=S)NC(=O)/C=C/c2ccco2)c(O)c1,0,?,0,0,0,0
O=C(Nc1ccc(N2CCOCC2)cc1)c1cc2c(s1)CCCC2,0,?,0,0,0,0
COCCN(CC(=O)Nc1cccc(C)c1C)C(=O)c1oc2ccccc2c1C,-,-,-,-,0,-
Cc1nnc(NC2=NCCC2)o1,0,0,0,?,0,0
CCC(=O)c1ccc(OCc2ccccc2)c(OC)c1,0,?,?,14µM,?,?
COc1cccc(NC(=O)Cc2nc(-c3ccccc3)sc2-c2ccc(C)cc2)c1,0,15µM,0,0,0,0
N=c1oc2ccccc2cc1C(=O)Nc1ccc(F)cc1,-,0.85µM,0.79µM,-,5.2µM,0.5µM
CCCN1CCN(C(=O)c2cc(COc3ccc(F)cc3F)on2)CC1,-,0,0,-,0,0
COc1cccc(NC(=O)Nc2ccc(CC(=O)O)cc2)c1,0,19µM,0,0,0,0
Cc1ccnc(NC(=O)CNC(=O)COc2ccccc2)c1,-,19µM,0,-,?,0
CC(C)c1nc2ccc(NC(=O)C3CCCCC3)cc2[nH]1,0,?,0,0,0,0
Clc1ccc2nc(-c3ccc4c(c3)OCO4)cn2c1,?,0.12µM,0.32µM,-,?,0.13µM
NC(=S)c1cc2cc(Cl)ccc2oc1=O,-,0,0,-,0,0
CCOC(=O)c1sc(N2N=C(C)C(N=Nc3cccc(C)c3)C2=O)nc1C (configuration not stated),-,6.7µM,0,-,0,0
SMILES,Luc counter,FLuc modulator,NPC1 promoter act,SMN2 splice up,ELG1 genotoxic,Rab9 prom act
C=CCOc1ccc(/C=C2\SC(N)=NC2=O)cc1OC,-,11µM,0,-,?,0
O=c1sc(N2CCN(c3ccc(F)cc3)CC2)nc2ccsc12,0,8.5µM,?,?,?,?
c1ccc(N/N=C(\Cc2nc3ccccc3[nH]2)c2ccccc2)cc1,0,7.57µM,?,12.6µM,?,0
O=C1CN(C(=O)COC(=O)CCS(=O)(=O)c2ccccc2Cl)c2ccccc2N1,-,-,-,-,0,-
COc1ccc(/C=N/N2CCN(c3ccccc3OC)CC2)cc1Br,-,15µM,0,-,0,0
O=C(c1ccc(-c2ccc([N+](=O)[O-])cc2)o1)N1CCCC(C(F)(F)F)C1 (configuration not stated),-,0,0,-,0,0
O=c1c2oc3ccccc3c2n(Cc2ccccc2F)c(=O)n1Cc1ccc2c(c1)OCO2,-,0,-,-,-,-
N#Cc1c(NC(=O)CSc2nnc(-c3ccccc3)o2)sc2c1CCCC2,0,0,0,?,0,0
COC(=O)c1ccc(-c2ccc(/C=N/N3C(=O)C4C5C=CC(CC5)C4C3=O)o2)cc1 (configuration not stated),0,24µM,3.2µM,5µM,0,3.2µM
O=C(COC(=O)c1ccccn1)NC12CC3CC(CC(C3)C1)C2,0,21µM,0,0,0,0
O=C(c1cccs1)c1coc2ccc(O)c(CN3CCOCC3)c12,0,0,0,0,0,0
COc1ccc(C(=O)CC(=O)C(=O)Nc2cc(OC)ccc2OC)cc1,-,0,0,-,0,0
Cc1cc(C(=O)NC2CCCCC2)c(C)n1-c1ccc(F)cc1,0,6.01µM,2.82µM,?,5.8µM,2.51µM
C/C(=N\Nc1nc(-c2ccc(C)cc2)nc2ccccc12)c1ccc([N+](=O)[O-])cc1,0,0,0,0,0,0
CC(=O)Cn1cnc2c(cnn2-c2ccc(C)c(C)c2)c1=O,-,24µM,3.2µM,-,?,1.6µM
Cc1cc(C(=O)COC(=O)c2cccnc2Cl)c(C)n1CC1CCCO1 (configuration not stated),10µM,0.24µM,?,0,0.52µM,?
CNC(=O)c1cc2c(s1)-c1ccccc1CC2,0,19µM,?,7.9µM,?,?
Cc1nn(Cc2ccccc2)c(Cl)c1C(=O)OCC(=O)NC(=O)NC12CC3CC(CC(C3)C1)C2,0,0,0,0,0,0
COc1cc(/C=N/NC(=O)c2cccc(NC(=O)c3ccccc3C)c2)ccc1O,-,19µM,0,-,0,0
Cc1nc2ccc(S(=O)(=O)N(C)CC(=O)Nc3cccc(C(F)(F)F)c3)cc2s1,-,0,-,0,-,-
COc1cccc([C@@H]2Oc3ccc(Br)cc3C(=O)[C@H]2O)c1,0,-,-,?,-,-
NC(=O)c1cc(Cl)ccc1OCC(=O)Nc1ccc2c(c1)OCO2,-,0.85µM,1.4µM,-,?,1.3µM
Cc1cccc(NC(=O)CN2CCCCCC2)c1,-,0,0,-,0,0
O=C(CSc1ncc(-c2ccccc2)[nH]1)Nc1ccccc1F,0,26.9µM,0,0,?,0
CCOc1ccc2nc(NC(=O)Cc3cccs3)sc2c1,0,12µM,?,?,?,?
SMILES,Luc counter,FLuc modulator,NPC1 promoter act,SMN2 splice up,ELG1 genotoxic,Rab9 prom act
COc1cccc(C2C(=O)c3ccccc3C2=O)c1,-,27µM,0,-,0,0
COc1ccc(C(=O)O/N=C(\N)c2ccc(OC)c(OC)c2)cc1,-,7.6µM,0,-,?,?
COc1ccccc1CN(Cc1ccco1)c1cnc(S(C)(=O)=O)nc1C(=O)Nc1cc(C)ccc1C,-,0,-,-,-,-
Cc1cccc(/C=C2\CS/C(=C\c3cccc(C)c3)C2=O)c1,0,8.49µM,0,0,0,0
COc1ccc(/C=N/NC(=O)c2cnccn2)c(OC)c1OC,-,0,0,-,0,0
N#CC(C#N)=C(N)Nc1cccc(Cl)c1,-,0,0,-,0,0
CC(C)(C)n1ncc2c(=O)n(CC(=O)NC3CCCCC3)cnc21,0,?,?,0,?,?
